# HT1080-NT tox – kills 2HG-producing HT-1080-NT fibrosarcoma cells. HT-1080-NT fibrosarcoma viability, CellTiter-Glo ATP luminescence, 48 h. Potency, µM (titrated, usually from 46.1 µM), most hits filed as cytotoxic. 360,000 compounds, 1.6% hits. AID 686970;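 note: NT is the 2HG producing partner of a matched IDH1 knockdown line; nearly all actives have a fitted effect of over 55% in size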
#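 750 cells/well, RPMI + 5% FBS; 2 h settle, compound pin-transfer, 48 h at 37 degrees C. CellTiter-Glo 10 min RT, luminescence. Normalized to DMSO and media-only wells.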
# DT40 TDP1 CPT – growth inhibition of DT40 Tdp1-/-;hTDP1 cells with camptothecin (screen for TDP1 inhibitors). chicken DT40 Tdp1-/-;hTDP1 cells + 20 nM CPT, ATP luminescence, 48 h. Potency, µM (series often up to 46.2 µM), hits mostly inhibitors. 420,000 compounds, 12% hits; note: nearly all actives have a fitted effect of over 55% in size
#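 Chicken DT40 Tdp1-/- cells stably complemented with human TDP1 were seeded at 400 cells/well in medium containing 20 nM camptothecin, exposed to pin-transferred compounds, and grown at 37 °C for at least 48 hr. Viability was read as ATP luminescence.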
# IL-1B inflam inh – inhibitors of inflammasome signaling (IL-1 beta secretion); THP-1 LPS/ATP IL-1B secretion, AlphaLISA, 16 h; stronger effect = lower value; activity change, % at 57.5 µM; 360,000 compounds, 4.7% hits; AID 743279; in the data active = activity change below about -50%; inconclusive = mostly about -30% to -49%
#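 THP-1 cells pretreated 1 hr with compounds (up to 57.5 uM final), then stimulated with LPS (250 ng/mL final) plus ATP (1.25 mM final); secreted IL-1B measured by AlphaLISA after 16 hr, decreased signal indicating inhibition.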
# HT1080 IDH1KD tx – HT-1080 IDH1 knockdown cell toxicity (counter line). 360,000 compounds, 2% hits. HT-1080 IDH1 knockdown viability, ATP luminescence, 48 h. Potency, µM (highest dose often 46.1 µM), usual class: cytotoxic
#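 Assay cells: HT-1080 with IDH1 knockdown, 750 per well, RPMI/5% FBS. Exposure: 48 h at 37 °C following 2 h pre-incubation. Read: CellTiter-Glo luminescence; fitted concentration-response, curve class assigned.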
# TDP1 cell noCPT – qHTS for Inhibitors of human tyrosyl-DNA phosphodiesterase 1 (TDP1): qHTS in cells in absence of CPT. DT40 Tdp1-/- hTDP1 cells, no CPT, ATP luminescence, 48 h. Potency, µM (highest dose often 46.2 µM), actives largely listed as inhibitors. 420,000 compounds, 15% hits; note: nearly all actives have a fitted effect of over 55% in size
#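 Cells were dispensed at 400 per well, compounds added by pin tool, plates incubated ≥48 hr at 37 °C, then CellTiter-Glo added for 30 min at room temperature before luminescence reading. Line: DT40 Tdp1-/- complemented with hTDP1; camptothecin omitted.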
# A number is an active result; 0 = inactive; ? = inconclusive; - = no result shown; [ ] = another dose, or the depositor's remark. Sampled rows, rich in hits. Any-hit rate of the full collection: about 19%. Unless noted, calls come from the whole dose curve; as a rule, active = well fitted curve in the direction sought with a large enough effect; inconclusive = small, poorly fitted or top-dose-only effect, or another doubt; inactive = no such curve, though single readings can be large; an effect the other way counts as inactive or inconclusive.
SMILES,HT1080-NT tox,DT40 TDP1 CPT,IL-1B inflam inh,HT1080 IDH1KD tx,TDP1 cell noCPT
CCCS(=O)(=O)NC(=O)C1(C)CCCN(C(=O)c2cccnc2Oc2ccccc2)C1 (configuration not stated),0,0,0,0,0
O=C(CNC(=O)c1ccc(Br)o1)NCC1CCCCC1,0,0,0,0,0
CS(=O)(=O)Nc1ccccc1C(=O)NCCSc1ccc(Cl)cc1,?,?,0,0,?
COc1ccc(-c2csc(Nc3ccccc3)[n+]2Cc2ccccc2)cc1,0,?,0,0,15µM
N#Cc1cc(C#N)c(N2CCN(c3ccccn3)CC2)nc1N,0,?,0,0,22µM
c1ccc(C2CCCN(Cc3nc(CC4CC4)no3)CC2)cc1 (configuration not stated),0,0,0,0,0
Cc1ccc(NC(=O)CSc2nc(N)c3c4c(sc3n2)CSC(C)(C)C4)cc1,?,23µM,0,?,16µM
O=C(c1ccccc1)c1ccc(OC(=O)C2CCCCC2)cc1,0,0,0,0,0
COc1ccc(C(=O)Nc2ccc3[nH]c(-c4cccc(OC)c4)cc(=O)c3c2)cc1,?,1µM,0,?,0.65µM
COC(=O)c1sccc1-c1ccc(C(=O)Nc2cccc(Cl)c2)o1,0,?,0,0,23.1µM
COCC1CCCN(Cc2ccc3c(c2)CN(C(=O)c2ccc(-c4ccc(C)o4)cc2)CCO3)C1 (configuration not stated),-,0[9.04 µM],-,-,0
CCCN(CCC)C(=O)c1cc([N+](=O)[O-])cc2c1-c1ccc([N+](=O)[O-])cc1C2=C(C#N)C#N,0,5.2µM,0,0,2.9µM
Clc1ccc(CNCCC2=CCCCC2)cc1,0,0,-75.7,0,0
Cc1ccc(C2=NN=C(NC(=O)CSc3nnc4c5ccccc5n(C)c4n3)SC2)cc1,?,10µM,0,29µM,9.2µM
C/C(N)=C(/C#N)C(=O)COC(=O)c1ccccc1Oc1ccccc1,0,?,0,0,0
CCc1nc2c(cnn2-c2ccc(F)cc2)c(=O)n1-c1ccc(N2CCC(C)CC2)cc1,0,16.4µM,0,0,14.6µM
Cc1ccccc1NC(=S)N1CCCN(Cc2ccc(F)cc2)C1,0,0,?,0,0
Cc1ccc(Oc2nc(CN3CCOCC3)nc3sc4c(c23)CCC(C)C4)cc1C (configuration not stated),0,0,0,0,?
Cc1ccc2nc(-c3ccc(NC(=O)CN(c4ccccc4C)S(C)(=O)=O)cc3)sc2c1,0,20.6µM,0,0,14.6µM
Cc1ccnc2nc(C(=O)OCC(=O)NC(=O)NCc3ccco3)nn12,0,0,0,0,0
Cc1cc(C)c(NC(=O)CNC(=O)c2ccc3ncsc3c2)c(C)c1,0,0,0,0,0
COc1cc(NC(=O)c2ccc(-c3c(C)noc3C)c3ccoc23)cc(OC)c1OC,0,13µM,0,?,8.2µM
O=S(=O)(c1ccsc1)N1CC=C(c2ccccc2)CC1,0,?,0,0,?
CC(=O)c1ccc(S(=O)(=O)NCCC(=O)NC2CCN(Cc3ccccc3)CC2)cc1,0,0,-87,0,?
COc1cccc(N2CCN(C(=O)CC(C)(C)CC3=NS(=O)(=O)c4ccccc4N3)CC2)c1,0,15µM,0,0,4.6µM
SMILES,HT1080-NT tox,DT40 TDP1 CPT,IL-1B inflam inh,HT1080 IDH1KD tx,TDP1 cell noCPT
O=C(NCCN1CCOCC1)NC1(C(F)(F)F)Oc2ccc(Cl)cc2O1 (configuration not stated),0,?,0,0,13µM
CCN1CCc2[nH]c3ccccc3c2C1,0,0,0,0,0
O=C(Cc1ccccc1)Nc1nc(-c2cccs2)cs1,0,?,0,?,0
O=C(/C=C/c1cccs1)Nc1ccc(N2CCOCC2)c(S(=O)(=O)Nc2ccccc2Cl)c1,0,?,?,0,23µM
COc1ccc(-n2nc3ccc(N)cc3n2)cc1,0,16µM,0,0,?
O=C(Nc1ncc(Br)s1)C(Cc1ccccc1)n1cccc1 (configuration not stated),26µM,?,0,0,?
CCN(Cc1cnn(C)c1)C(=O)c1ccc2nc(Cc3ccccc3F)oc2c1,0,?,0,0,21µM
CCc1nc2ccc(C(=O)N3CCN(C(=O)c4ccco4)CC3)cn2c1N(C)C(=O)C1CCCCC1,0,0,0,0,0
O=C(N/N=C/c1cccc(Oc2ccccc2)c1)c1ccncc1,0,0,0,0,0
N#CC1=C(Nc2ccccc2)SC=C(c2ccccc2)N=C1N1CCOCC1,0,5.8µM,0,0,29.1µM
Cc1ccn2c(NC3CCCCC3)c(C(C)C)nc2c1,0,0,0,0,0
CC(=O)N(C)c1ccc(NC(=S)Nc2cccc3ccccc23)cc1,0,23µM,0,0,?
O=C(OCC(=O)c1ccc(Cl)s1)c1cnccn1,0,0,0,0,0
CC1=C(C(=O)Nc2ccccc2)C(c2cccnc2)n2ncnc2N1 (configuration not stated),0,0,0,0,0
COc1ccc(N2C(=O)CS(=O)(=O)C23C(=O)N(Cc2cccc(F)c2)c2ccccc23)cc1OC (configuration not stated),-,0,-,-,?
CCCS(=O)(=O)N1CCC(C(=O)N2CCC(Cc3ccccc3)CC2)CC1,0,18µM,0,0,21µM
COc1ccccc1C(=O)N1CCCC(c2nc(-c3cc(OC)c(OC)c(OC)c3)no2)C1 (configuration not stated),0,0,0,0,?
O=C(Cn1cnc2ccccc2c1=O)Nc1nnc(SCc2ccc(Cl)cc2)s1,?,0,0,0,0
COc1ccc(NC(=O)c2sc(=O)n(Cc3ccc(F)c(Cl)c3)c2C)cc1OC,0,23.1µM,0,?,10.3µM
COc1ccc(OCCNC(=O)C2(C)CCN2Cc2ccc(SC)cc2)cc1 (configuration not stated),0,?,0,0,16µM
CCOC(=O)C1=C[C@@H](C(C)(C)C)N(S(=O)(=O)c2ccc(C)cc2)[C@H]1c1cccc(Cl)c1,?,15µM,0,18µM,13µM
CCN(CC)CCNC(=O)c1cn(CC)c2ccc(S(=O)(=O)N3CCc4ccccc4C3)cc2c1=O,0,?,0,0,?
O=C(COC(=O)c1ccccn1)c1ccc([N+](=O)[O-])cc1,0,?,0,0,0
CCCCC(=O)NC(=S)NNC(=O)c1ccc(OC)cc1,?,4.6µM,0,?,3.3µM

# Screening data from PubChem BioAssay.
